Reference: PubChem BioAssay (NCATS)
Values without a mark were called inactive. Inconclusive results are not listed. Calls of active or inactive are those of the source. Unless noted, the call rests on the fitted dose curve; in most records, active means well fitted curve in either direction with a large enough effect (not every such curve was filed as active); inconclusive means small, poorly fitted or top-dose-only effect, or another doubt; inactive means flat fitted curve, though single readings scatter.

Assays:
[1] = target: Lysosomal acid glucosylceramidase (Homo sapiens) (UniProt P04062); experiment: Glucocerebrosidase-p2 (AID 348; in the data active means potency below about 10 µM; further: potency means the concentration at half of the fitted maximal effect); details: purified GBA, blue fluorogenic substrate, 40 min
Lysosomal acid glucosylceramidase (Homo sapiens), sequence (P04062 whole entry, looked up): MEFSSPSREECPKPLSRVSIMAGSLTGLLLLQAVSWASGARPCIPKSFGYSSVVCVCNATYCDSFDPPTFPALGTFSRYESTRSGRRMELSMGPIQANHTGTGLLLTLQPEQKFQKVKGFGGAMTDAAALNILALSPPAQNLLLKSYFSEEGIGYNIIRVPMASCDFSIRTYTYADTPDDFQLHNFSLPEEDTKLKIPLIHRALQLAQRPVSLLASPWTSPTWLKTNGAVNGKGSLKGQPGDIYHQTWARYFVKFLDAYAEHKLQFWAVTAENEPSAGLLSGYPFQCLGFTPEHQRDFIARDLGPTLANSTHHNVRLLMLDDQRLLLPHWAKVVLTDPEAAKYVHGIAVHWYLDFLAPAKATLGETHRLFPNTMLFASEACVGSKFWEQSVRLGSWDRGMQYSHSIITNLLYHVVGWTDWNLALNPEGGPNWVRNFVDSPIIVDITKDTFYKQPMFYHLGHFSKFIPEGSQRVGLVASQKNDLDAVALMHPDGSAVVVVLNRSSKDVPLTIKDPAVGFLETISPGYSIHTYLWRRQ
Summary of the method: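 Compounds titrated from 0.6 nM upwards against 0.2 nM enzyme in pH 5.9 citric acid/KH2PO4, taurocholate, tween-20; blue fluorogenic substrate 80 uM, 40 min room temperature, stopped and read Ex 365/Em 440 for AC50.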

[2] = AP1 Signaling Pathway (AID 357); details: ME-180 AP-1-bla reporter, EGF-induced, beta-lactamase ratio, 5 h; at 7.69 µM (top of the series) unless noted;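 further: ME-180 reporter cells stimulated with EGF at its EC50 level; on the % scale 0 is the no-effect control and ±100 the full control effect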
Summary of the method: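 Cells are seeded overnight, exposed to compound titrations and an EC50 level of EGF for 5 hours at 37 °C, then loaded with CCF4 dye for 2.5 hours. Beta-lactamase activity under the AP-1 element is read as a blue/green ratio.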

[3] = target: Cytochrome P450 1A2 (Homo sapiens) (UniProt P05177); experiment: p450-cyp1a2 (AID 410; calls by dose curve; further: potency means the concentration at half of the fitted maximal effect;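 on activity change, negative = inhibition: -100% = full effect of reference inhibitor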); details: recombinant CYP1A2, luciferin-ME demethylation, luminescence; series mostly up to 11.4 µM
Cytochrome P450 1A2 (Homo sapiens), sequence (P05177 whole entry, looked up): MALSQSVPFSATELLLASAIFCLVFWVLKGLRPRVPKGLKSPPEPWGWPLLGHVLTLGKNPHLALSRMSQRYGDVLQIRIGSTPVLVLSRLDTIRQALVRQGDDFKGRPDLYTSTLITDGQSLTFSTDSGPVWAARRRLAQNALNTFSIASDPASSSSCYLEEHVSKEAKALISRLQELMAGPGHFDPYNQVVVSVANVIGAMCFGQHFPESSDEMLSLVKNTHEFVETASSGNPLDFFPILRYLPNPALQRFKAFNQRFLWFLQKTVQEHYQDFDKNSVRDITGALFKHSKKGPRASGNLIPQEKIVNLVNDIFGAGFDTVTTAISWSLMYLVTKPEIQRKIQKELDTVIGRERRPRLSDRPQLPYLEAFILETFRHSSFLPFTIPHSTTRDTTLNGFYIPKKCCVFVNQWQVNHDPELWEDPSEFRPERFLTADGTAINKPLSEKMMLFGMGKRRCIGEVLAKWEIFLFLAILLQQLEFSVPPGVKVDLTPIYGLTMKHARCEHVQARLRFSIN
Summary of the method: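 20nM CYP1A2 with 100uM Luciferin-ME (at Km) in 100mM KPO4; compound preincubated 10 min, NADPH regeneration added, 60 min at room temperature. Luciferin quantified by luminescence after detection reagent; normalized to 57 uM furafylline.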

[4] = NFAT Signaling Pathway (AID 444); details: Jurkat NFAT-bla M1, carbachol, beta-lactamase ratio, 5 h; at 7.69 µM (top of the series) unless noted;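 further: carbachol stimulus at about its EC50 of 1 µM final; on the % scale 0 is the no-effect control and ±100 the full control effect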
Summary of the method: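 Jurkat cells carrying an NFAT-driven β-lactamase reporter and co-transfected muscarinic M1 receptor were treated with compound plus carbachol (1 uM final, an EC50 level) for 5 h at 37 °C. CCF4 loading followed for 1 h at RT; 460/530 nm ratio gave %activity.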

[5] = Stat Signaling Pathway (AID 446); details: ME-180 (cervical carcinoma) SIE beta-lactamase reporter, IL-6 stimulated, 5 h; at 7.69 µM (top of the series) unless noted;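 further: ME-180 cervical cancer cells given 40 pM IL-6 alongside compound; SIE-controlled beta-lactamase reporter measured as 460/530 nm FRET emission ratio; on the % scale 0 is the no-effect control and ±100 the full control effect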
Summary of the method: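 IL-6/STAT signaling read in ME-180 cells via an SIE beta-lactamase reporter. Stimulus was 40 pM IL-6 (its AC50) for 5 hrs, so both activation and inhibition register.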

[6] = target: Glucocorticoid receptor (Homo sapiens) (UniProt P04150); experiment: GR-GFP Redistribution (AID 450;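 active means compounds whose dose series gives a full or clear partial fitted curve of increased nuclear translocation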; further: potency means the concentration at half of the fitted maximal effect); details: U2OS GR-GFP nuclear translocation, laser cytometry, 2 h
Glucocorticoid receptor (Homo sapiens), sequence (P04150 whole entry, looked up, the tested form may be a part): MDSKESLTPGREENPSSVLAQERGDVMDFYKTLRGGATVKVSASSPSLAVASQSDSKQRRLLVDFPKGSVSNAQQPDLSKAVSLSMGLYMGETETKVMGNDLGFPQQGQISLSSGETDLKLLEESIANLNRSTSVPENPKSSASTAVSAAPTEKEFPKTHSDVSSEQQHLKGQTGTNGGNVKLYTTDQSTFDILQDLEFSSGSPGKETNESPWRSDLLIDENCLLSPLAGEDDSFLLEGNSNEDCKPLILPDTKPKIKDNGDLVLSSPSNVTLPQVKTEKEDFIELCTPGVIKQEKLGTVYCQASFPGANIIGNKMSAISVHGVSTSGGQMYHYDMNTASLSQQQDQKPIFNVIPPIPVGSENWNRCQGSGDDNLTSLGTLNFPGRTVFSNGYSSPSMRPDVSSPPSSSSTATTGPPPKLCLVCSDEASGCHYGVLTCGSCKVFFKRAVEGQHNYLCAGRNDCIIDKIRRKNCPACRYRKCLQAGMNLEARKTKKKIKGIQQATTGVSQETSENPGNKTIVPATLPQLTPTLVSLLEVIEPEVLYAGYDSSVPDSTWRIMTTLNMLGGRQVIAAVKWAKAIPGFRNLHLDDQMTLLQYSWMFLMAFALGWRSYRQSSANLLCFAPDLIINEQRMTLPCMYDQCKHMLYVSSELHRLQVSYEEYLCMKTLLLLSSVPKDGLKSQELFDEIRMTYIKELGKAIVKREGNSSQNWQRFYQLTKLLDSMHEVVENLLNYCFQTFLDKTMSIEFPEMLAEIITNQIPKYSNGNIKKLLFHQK

[7] = target: Glucocorticoid receptor (Homo sapiens) (UniProt P04150); experiment: GR-EFC Redistribution (AID 451; calls by dose curve; further: potency means the concentration at half of the fitted maximal effect); details: CHO-K1 GR-EFC translocation, beta-gal luminescence, 2 h
Summary of the method: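 CHO-K1 cells stably expressing nuclear-localized β-gal enzyme acceptor and GR fused C-terminally to the enzyme donor fragment; ligand-driven nuclear translocation restores β-gal by complementation. Compounds titrated up to 46 uM final, 2 h at 37 °C; luminescence read.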

[8] = target: Mitogen-activated protein kinase 10 (Mus musculus) (UniProt Q61831); experiment: JNK3 AlphaScreen Assay (AID 530); details: JNK3 lysate, c-Jun phosphorylation; series mostly up to 11.4 µM;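 further: kinase came from lysate of stimulated human HepG2 cells; signal reports phosphorylation of biotinylated GST-cJun 1-79 at Ser73 with 10 µM ATP; on the % scale 0 is the no-effect control and ±100 the full control effect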
Summary of the method: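 Inhibitors reduce antibody binding to phosphorylated biotin-cJun, lowering AlphaScreen luminescence. Lysates from HepG2 cells pre-activated by IL-1beta plus TNF-alpha supplied JNK3; compounds were titrated.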

[9] = target: 3',5'-cyclic-AMP phosphodiesterase 4B (Homo sapiens) (UniProt Q07343); experiment: qHTS Assay for Inhibitors of PDE-IV (AID 607; active means well fitted activation curve with a large enough effect in the main read-out, with a control signal flat, not every such curve was filed as active; further: % of control where 0% means no effect); details: HEK293 ACTOne CNG channel cells, membrane potential fluorescence; series mostly up to 22.9 µM
3',5'-cyclic-AMP phosphodiesterase 4B (Homo sapiens), sequence (Q07343 whole entry, looked up): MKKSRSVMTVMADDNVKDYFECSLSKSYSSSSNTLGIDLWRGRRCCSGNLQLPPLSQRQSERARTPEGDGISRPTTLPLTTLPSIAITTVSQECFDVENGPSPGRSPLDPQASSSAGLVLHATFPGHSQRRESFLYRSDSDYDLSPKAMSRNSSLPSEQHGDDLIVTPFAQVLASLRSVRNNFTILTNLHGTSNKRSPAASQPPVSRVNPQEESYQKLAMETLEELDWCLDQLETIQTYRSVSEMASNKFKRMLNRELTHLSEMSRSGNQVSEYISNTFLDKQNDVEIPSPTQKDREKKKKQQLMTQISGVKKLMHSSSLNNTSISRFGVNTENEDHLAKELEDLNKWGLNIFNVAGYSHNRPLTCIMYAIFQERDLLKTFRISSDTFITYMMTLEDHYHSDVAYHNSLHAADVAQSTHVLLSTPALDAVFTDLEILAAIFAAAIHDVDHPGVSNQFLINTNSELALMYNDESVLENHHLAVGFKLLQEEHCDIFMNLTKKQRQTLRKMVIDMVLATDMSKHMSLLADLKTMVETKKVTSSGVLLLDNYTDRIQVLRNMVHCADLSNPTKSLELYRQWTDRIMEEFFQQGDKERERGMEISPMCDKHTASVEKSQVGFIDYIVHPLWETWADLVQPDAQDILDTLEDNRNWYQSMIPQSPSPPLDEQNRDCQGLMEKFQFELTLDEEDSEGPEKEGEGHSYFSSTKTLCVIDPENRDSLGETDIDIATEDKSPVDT
Summary of the method: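 Live HEK293 cells with a modified cyclic nucleotide-gated (CNG) channel report intracellular cAMP via membrane-potential dye fluorescence (ex 535/em 590 nm). Endogenous PDE-IV was targeted. Compounds were tested at up to 22.9 uM final; RO 20-1724 100 uM served as control.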

| SMILES | Potency [1] [µM] | activity change, negative = inhibition [2] [%] | Potency [3] | activity change, negative = inhibition [4] [%] | activity, negative = inhibition [5] [%] | Potency [6] [µM] | Potency [7] [µM] | Potency [8] | Potency [9] | activity change, negative = inhibition [3] |
| --- | --- | --- | --- | --- | --- | --- | --- | --- | --- | --- |
| O=C(O)c1cc(=O)[nH]c(SCc2ccccc2)n1 | > 11.4 | 12.1 | inactive | -27.5 | 0.79 | > 46 | > 9.22 | inactive | inactive |  |
| c1ccc([C@H](CCN2CCCC2)c2ccccn2)cc1 | > 11.4 | -0.626 | inactive | -26.3 | 0.606 | > 46 | > 9.22 | inactive | inactive |  |
| Oc1ccc(Cl)cc1C=Nc1cnc2ccccc2c1 | > 11.4 | 3.1 |  | 10.1 | -10.7 | > 46 | > 9.22 | inactive | inactive | -13.2% [at 2.29 µM] |
| CC1(C)[C@@H]2CC[C@]1(C)[C@@H](OC(=O)/C=C\c1ccccc1)C2 | > 11.4 | 5.51 |  | -17.9 | 21.7 | > 46 | > 9.22 | inactive | inactive | -3.4% [at 2.29 µM] |
| O[C@H](COc1ccccc1)CN1CCCCC1 | > 11.4 | -1.24 | inactive | 2.42 | 10.3 | > 46 | > 9.22 | inactive | inactive |  |
| NN(CC(=O)O)CC(=O)O | > 11.4 | -2.45 | inactive | -1.35 | -0.699 | > 46 | > 9.22 | inactive | inactive |  |
| O=C(O)c1c(-c2c3ccc(=O)cc-3oc3cc(O)ccc23)cc2ccccc2c1-c1ccccc1 | > 11.4 | 8.03 |  | 2.16 | 3.5 | > 46 | > 9.22 | inactive | inactive | -17.6% [at 2.29 µM] |
| Nc1nc(-c2ccc3ccccc3c2)cc(-c2cc(-c3ccc4ccccc4c3)nc(N)n2)n1 | > 11.4 | -3.27 | 0.501 µM (active) | 9.25 | 6.54 | > 46 | > 9.22 | inactive | inactive |  |
| CN(C)Cc1cc(C(C)(C)C)ccc1-c1ccc(C(C)(C)C)cc1CN(C)C | > 11.4 | 4.9 |  | 5.47 | 1.89 | > 46 | > 9.22 | inactive | inactive | -17.9% [at 2.29 µM] |
| Cc1cc2sc(C)[n+](CCCOS(=O)(=O)O)c2cc1C | > 11.4 | -5.1 | inactive | 7.47 | 1 | > 46 | > 9.22 | inactive | inactive |  |
| N=C(N)SCc1cccc(-c2nc3ccccc3c(=O)o2)c1 | > 11.4 | 0.968 |  | 10.1 | 2.22 | > 46 | > 9.22 | inactive | inactive | -10.3% [at 2.29 µM] |
| C1CCN(CC[C@@H]2CCCCN2)CC1 | > 11.4 | 12.5 | inactive | 8.93 | -0.348 | > 46 | > 9.22 | inactive | inactive |  |
| N[C@H]1[C@@H](C(=O)O)[C@H]2C=C[C@H]1C2 | > 11.4 | 7.53 | inactive | 24.6 | 7.88 | > 46 | > 9.22 | inactive | inactive |  |
| O=C(O)[C@@H]1[C@@H]2C[C@@H]3[C@@H](OC(=O)[C@@H]31)[C@H]2Br | > 11.4 | 4.57 | inactive | -26.7 | 5.86 | > 46 | > 9.22 | inactive | inactive |  |
| Cn1c(N)c(N=Nc2ccc(S(N)(=O)=O)cc2)c(=O)n(C)c1=O | > 11.4 | 12.7 |  | 16.4 | 24.3 | > 46 | > 9.22 | inactive | inactive | -12.8% [at 2.29 µM] |
